Assay [1] relates to Human papillomavirus type 1a protein E7 (residues 44-93). As to the kind of experiment: small molecules binding HPV E7 44-93 – biochemical, small-molecule microarray, residues 44-93, 635 nm fluorescence, primary screen (AID 1108).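 Also: E7 fragment applied at 1 µg/mL in TBST for 1 h at 4 C; score combines spot fluorescence with its signal to noise ratio.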 Conditions: fluorescence 635 nm, higher = more signal.
Assay [2] is described as follows: hepatitis C replication reporter changes, two-sided – Huh7 cells, luciferase reporter, HCV replication inhibitor project, primary screen (AID 1109).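 Also: huh7 hepatoma cells harbouring a luciferase neomycin HCV replicon reporter; luciferase luminescence as measure of HCV replicon replication; test concentration not given here.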 Conditions: Huh7 HCV replicon luciferase reporter, 48 h; higher = more signal.
Assay [3] deals with Left-right determination factor 2 (Homo sapiens) (UniProt O00292). As to the kind of experiment: small molecules binding LEFTY2 protein – biochemical, small-molecule microarray, 635 nm fluorescence scan, primary screen (AID 1110). As to conditions: higher = more signal.
In assay [4] the target is Calmodulin-1 (Homo sapiens) (UniProt P0DP23). Briefly: small molecules binding calmodulin-1 with EGTA – biochemical, small-molecule microarray, Cy5-labelled CALM1, profiling panel (AID 1111).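 Also: labelled calmodulin applied in Tris saline Tween buffer holding calcium plus EGTA and DTT.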 Conditions: Cy5-CALM1 binding fluorescence, higher = more signal.
Assay [5] has the same target. As to the kind of experiment: small molecules binding Ca-loaded calmodulin-1 – biochemical, small-molecule microarray, Cy5-labelled CALM1, plus calcium, artefact control for SMM control-protein annotation, profiling panel (AID 1112).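 Also: score merges spot fluorescence with signal to noise from triplicate slides.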 As to conditions: Cy5-CALM1 binding fluorescence, higher = more signal.
A short description of assay [6]: probe aWnt5a binding to arrayed compounds – biochemical, biotinylated probe, 635/667 nm fluorescence, primary screen (AID 1113).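 Also: score merges 667 nm fluorescence intensity with signal-to-noise per printed feature.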 Conditions: small-molecule microarray, higher = more signal.
Assay [7] can be described thus: probe aShh binding to arrayed compounds – biochemical, biotinylated probe, 635/667 nm fluorescence, primary screen (AID 1114).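 Also: probe is biotin-labelled aShh protein from a stem cell growth factor screen; measures binding of labelled protein to compounds printed on the slide; score merges feature fluorescence at 667 nm with signal-to-noise.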 As to conditions: small-molecule microarray, higher = more signal.
Assay [8] in a line: probe aNog binding to arrayed compounds – biochemical, biotinylated probe, 635/667 nm fluorescence, primary screen (AID 1115).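 Also: probe is biotinylated aNog protein used at 0.15 µg/mL for 1 h at 4 C; z-score combines 667 nm fluorescence of each spot with its signal to noise.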 Conditions: small-molecule microarray, higher = more signal.
For assay [9], the target named is Torsin-1A-interacting protein 1 (Homo sapiens) (UniProt Q5JTV8). Briefly: compound microarray binding of lysate hLAP1 – cell lysate, small-molecule microarray, COS7 lysate, 635/667 nm fluorescence, primary screen (AID 1116). As to conditions: 635 nm fluorescence, higher = more signal.
Assay [10] concerns the target Alpha-bungarotoxin (Bungarus multicinctus) (UniProt P60615). As to the kind of experiment: compounds binding labelled alpha-BTX control protein – biochemical, small-molecule microarray, Alexa647 label, 635/667 nm fluorescence, artefact control for SMM control protein annotation, profiling panel (AID 1117). Conditions: alpha-BTX-A647 binding fluorescence, higher = more signal.

For another assay, the target named is Albumin (Bos taurus) (UniProt P02769). As to the kind of experiment: compounds binding labelled BSA control protein – biochemical, small-molecule microarray, Alexa647 label, 635/667 nm fluorescence, artefact control for SMM control protein annotation, profiling panel (AID 1118).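 Also: score merges 667 nm emission intensity and signal-to-noise per printed compound spot.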 As to conditions: BSA-A647 binding, fluorescence 635 nm, higher = more signal.
The nature of assay [11]: probe aXIP binding to arrayed compounds – biochemical, NeuroSMM set, 635/667 nm fluorescence, primary screen (AID 1119).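 Also: probe is the protein aXip251-270 applied at 1 µg/mL to compound-printed slides; binding of probe to printed compounds measured as 667 nm fluorescence plus signal to noise.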 As to conditions: small-molecule microarray, higher = more signal, called active from +8 up or from −8 down.
Assay [12] can be described thus: probe aNOTCH3 binding on compound microarray – biochemical, small-molecule microarray, 635/667 nm fluorescence, primary screen (AID 1120).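 Also: probe is a biotin-tagged antibody raised against NOTCH3 rather than NOTCH3 protein; score merges spot fluorescence near 667 nm with spot signal to noise.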 Conditions: higher = more signal.
Assay [13] can be described thus: probe aNOTCH2 binding on compound microarray – biochemical, small-molecule microarray, 635/667 nm fluorescence, primary screen (AID 1121).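 Also: score merges feature fluorescence read at 667 nm with its signal to noise.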 Conditions: higher = more signal.
For assay [14], the target named is Carbonic anhydrase 2 (Homo sapiens) (UniProt P00918). As to the kind of experiment: compounds binding carbonic anhydrase 2 – biochemical, small-molecule microarray, Alexa647-labelled CAII, profiling panel (AID 1122). As to conditions: CAII-A647 binding fluorescence, higher = more signal.
The nature of assay [15]: COS7 lysate on small-molecule microarray, probe aHis, 635 nm (AID 1123).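 Also: z-score combines 667nm fluorescence intensity with signal-to-noise per printed compound spot.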 Conditions: COS7 cell lysate, fluorescence, higher = more signal.
Assay [16] can be described thus: probe aLAP1 signal on lysate-treated microarray – cell lysate, small-molecule microarray, COS7 lysate, primary screen (AID 1124).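 Also: lysate comes from COS7 cells expressing LAP1 and is applied at 0.3 µg/mL; score merges spot fluorescence near 667 nm with signal-to-noise over triplicate slides.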 As to conditions: probe aLAP1, fluorescence, higher = more signal.
The subject of another assay is Sam68 (KHDRBS1). As to the kind of experiment: compounds binding KHDRBS1 protein – biochemical, small-molecule microarray, 635 nm fluorescence, primary screen (AID 1125).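 Also: score merges 667 nm channel intensity with signal to noise over triplicate slides.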 As to conditions: higher = more signal.
Assay [17] concerns Chordin-like protein 2 (CHRDL2). As to the kind of experiment: compounds binding chordin-like 2 – biochemical, small-molecule microarray, 635 nm fluorescence, primary screen (AID 1126).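 Also: printed compound slides probed with Chrdl2 protein at 4 µg/mL for 1 h at 4 C; score merges 667 nm emission intensity with signal to noise over three replicate slides.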 As to conditions: fluorescence 635 nm, higher = more signal.
The target in assay [18] is Concanavalin-A (Canavalia ensiformis) (UniProt P02866). Briefly: compounds binding concanavalin A lectin – biochemical, small-molecule microarray, Alexa647 label, 635 nm, artefact control for SMM control protein annotation, primary screen (AID 1127).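 Also: z combines 667 nm emission intensity with signal-to-noise across three replicate slides.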 As to conditions: ConA-A647 binding fluorescence, higher = more signal.

The structures appear in SMILES notation. Active and inactive are the calls of the source.

Chain of Alpha-bungarotoxin (Bungarus multicinctus) (P60615 whole entry, looked up): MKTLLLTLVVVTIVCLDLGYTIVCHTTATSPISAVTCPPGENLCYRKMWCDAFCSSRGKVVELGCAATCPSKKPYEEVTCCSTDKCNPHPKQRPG
Chain of Torsin-1A-interacting protein 1 (Homo sapiens) (Q5JTV8 whole entry, looked up): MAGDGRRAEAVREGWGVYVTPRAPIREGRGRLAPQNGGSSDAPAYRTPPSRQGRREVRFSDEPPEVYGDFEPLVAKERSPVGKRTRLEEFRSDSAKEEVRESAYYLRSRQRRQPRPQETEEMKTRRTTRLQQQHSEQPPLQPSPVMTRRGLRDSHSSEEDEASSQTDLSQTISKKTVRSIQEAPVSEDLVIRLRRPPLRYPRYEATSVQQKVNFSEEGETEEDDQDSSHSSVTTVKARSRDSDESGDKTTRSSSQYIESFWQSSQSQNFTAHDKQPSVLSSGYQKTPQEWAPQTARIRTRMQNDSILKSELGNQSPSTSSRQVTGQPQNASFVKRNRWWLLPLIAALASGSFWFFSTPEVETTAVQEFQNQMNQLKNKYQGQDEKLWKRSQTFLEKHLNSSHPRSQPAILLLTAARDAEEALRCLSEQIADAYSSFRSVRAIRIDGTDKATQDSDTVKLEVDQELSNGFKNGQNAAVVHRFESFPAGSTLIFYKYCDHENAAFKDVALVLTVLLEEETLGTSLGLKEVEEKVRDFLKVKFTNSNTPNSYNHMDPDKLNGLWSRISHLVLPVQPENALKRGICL
Chain of Albumin (Bos taurus) (P02769 whole entry, looked up): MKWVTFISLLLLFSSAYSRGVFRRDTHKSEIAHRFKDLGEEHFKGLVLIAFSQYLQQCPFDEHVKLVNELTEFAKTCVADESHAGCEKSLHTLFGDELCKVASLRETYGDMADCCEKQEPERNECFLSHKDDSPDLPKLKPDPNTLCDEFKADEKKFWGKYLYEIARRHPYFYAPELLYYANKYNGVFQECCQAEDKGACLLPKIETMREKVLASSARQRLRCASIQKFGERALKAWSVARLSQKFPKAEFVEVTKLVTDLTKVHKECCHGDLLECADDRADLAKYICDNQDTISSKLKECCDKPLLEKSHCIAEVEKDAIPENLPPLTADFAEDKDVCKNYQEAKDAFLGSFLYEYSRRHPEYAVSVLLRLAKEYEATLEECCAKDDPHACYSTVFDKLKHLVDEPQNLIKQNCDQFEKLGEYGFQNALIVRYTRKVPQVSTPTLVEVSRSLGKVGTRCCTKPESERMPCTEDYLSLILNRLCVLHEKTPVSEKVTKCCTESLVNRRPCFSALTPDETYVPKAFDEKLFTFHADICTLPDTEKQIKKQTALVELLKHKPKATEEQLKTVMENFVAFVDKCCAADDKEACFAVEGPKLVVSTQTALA
Chain of Concanavalin-A (Canavalia ensiformis) (P02866 whole entry, looked up): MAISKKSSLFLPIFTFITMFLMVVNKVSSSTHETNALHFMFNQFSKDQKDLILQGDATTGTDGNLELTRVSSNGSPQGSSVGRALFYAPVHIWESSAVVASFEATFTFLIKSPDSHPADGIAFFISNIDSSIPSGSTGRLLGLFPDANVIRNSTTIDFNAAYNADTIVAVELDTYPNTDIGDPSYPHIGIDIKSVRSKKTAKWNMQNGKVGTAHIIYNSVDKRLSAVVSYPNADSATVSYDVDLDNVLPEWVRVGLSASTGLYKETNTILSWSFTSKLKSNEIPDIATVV
Chain of Left-right determination factor 2 (Homo sapiens) (O00292 whole entry, looked up): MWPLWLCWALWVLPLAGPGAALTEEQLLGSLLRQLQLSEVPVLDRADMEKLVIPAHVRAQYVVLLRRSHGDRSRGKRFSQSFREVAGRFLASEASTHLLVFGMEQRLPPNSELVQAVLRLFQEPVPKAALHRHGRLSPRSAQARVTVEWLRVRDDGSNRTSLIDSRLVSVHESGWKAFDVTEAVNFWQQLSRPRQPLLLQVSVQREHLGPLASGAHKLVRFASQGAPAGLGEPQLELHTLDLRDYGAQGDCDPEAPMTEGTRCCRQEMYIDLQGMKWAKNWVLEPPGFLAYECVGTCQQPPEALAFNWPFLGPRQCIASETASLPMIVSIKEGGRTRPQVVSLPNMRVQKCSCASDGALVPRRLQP

For the molecule `CCOC(=O)C[C@H]1[C@H](OC(=O)c2ccc(C(=O)c3ccccc3)cc2)[C@@H](NC(=O)c2ccc(-c3ccccc3)cc2)c2cc(OCCCO)ccc2N1C(=O)c1ccccc1`, the composite z-score in assay [1] is 1.3; in [3], 0.342; in assay [4], 0.228; in assay [5], -0.119; in assay [6], 0.193; in assay [7], -0.0709. In addition, the composite z-score was -0.632 in [8]; 0.191 in assay [9]; 0.706 in assay [10]; 0.0256 in the assay with Albumin (Bos taurus); -0.0411 in assay [12]; -0.11 in [13]. Moreover, the composite z-score in [14] amounted to 0.0733; in assay [15] it was 1.31; in [16] it was 0.032; with Sam68 (KHDRBS1) it was 1.31; in assay [17], 0.303; in assay [18], 0.989. The same molecule returned a z-score in assay [2] of -1.1. The composite Z-score in assay [11] was 2.04 (inactive).

In the case of `COC(=O)c1c(CC[C@@H](CO)NC(=O)N[C@@H](C)Cn2cc(C3(O)CCCCC3)nn2)oc(C(C)=O)c1C(=O)OC`, the composite z-score in assay [1] is 0.921; in assay [3], 0.703; in assay [4], 0.685; in assay [5], -1.53; in assay [6] it was -0.0556; in [7] it was 0.0328. For the same molecule, the composite z-score in [8] is -0.0211; in assay [9], 0.666; in assay [10], 0.431; with Albumin (Bos taurus), 0.0745; in [12], 0.0596; in assay [13], -0.0466. The composite z-score in assay [14] is 0.421; in assay [15] it was 0.377; in assay [16], -0.0869; in the assay on Sam68 (KHDRBS1), 1.29; in [17], 1.02; in [18], 1.02. Further, the z-score in assay [2] is -0.418. In assay [11], the composite Z-score was 0.502 (inactive).

Take `COc1ccc([Si](C)(C)[C@H]2[C@H](CCO)O[C@@]3(C(=O)N(C)c4c(Br)cc(C)cc43)[C@@H]2C)cc1`: the composite z-score in assay [1] was -0.122; in assay [3] it was 0.304; in assay [4], 0.388; in assay [5] it was 0.204; in assay [6], -0.0944; in [7], -0.138. In addition, the composite z-score in [8] is 0.474; in assay [9], 0.269; in assay [10], 0.541; in the assay with Albumin (Bos taurus) it was -0.094; in [12], -0.0596; in assay [13], -0.0793. In addition, the composite z-score in assay [14] came to 0.473; in assay [15], 1; in assay [16], 0.0847; in the assay on Sam68 (KHDRBS1) it was 0.953; in assay [17], 0.344; in assay [18], 1.07. Also, the z-score in assay [2] was -5.23. In addition, the composite Z-score in assay [11] was -0.303 (inactive).

In the case of `COc1ccc(C(O)C2C=CC3C(=O)NC(=O)C3N2Nc2ccccn2)c2ccccc12` (stereo not given), the composite z-score in assay [1] is -0.266; in assay [3], 0.315; in [4], -0.0051; in [5], -0.194; in assay [6], -0.219; in assay [7] it was 0.147. The composite z-score was -0.0863 in assay [8]; -0.259 in assay [9]; 0.172 in assay [10]; 0.304 in the assay with Albumin (Bos taurus); -0.0431 in [12]; -0.101 in assay [13]. The composite z-score in assay [14] is 0.879; in assay [15] it was 0.452; in [16], -0.14; with Sam68 (KHDRBS1) it was -0.328; in assay [17] it was 0.485; in assay [18], 0.495. This molecule showed a z-score in [2] of 0.307. In [11], the composite Z-score was 0.224 (inactive).

As for `C=CCNC(=O)[C@H]1[C@@H]2C(=O)O[C@@H](c3ccccc3)[C@@H](c3ccccc3)N2[C@@H](c2ccc(OCCO)cc2)[C@]12C(=O)N(C(=O)OCCOC)c1ccccc12`, the composite z-score in [1] was 0.379; in assay [3], 0.666; in [4], 1.06; in assay [5], 0.0523; in assay [6] it was -0.14; in assay [7], -0.0056. Further, the composite z-score is -0.0681 in [8]; 0.985 in assay [9]; 1.66 in assay [10]; 0.262 with Albumin (Bos taurus); 0.199 in assay [12]; -0.0964 in [13]. In addition, the composite z-score in [14] worked out at 0.381; in assay [15] it was 1.99; in assay [16], 0.503; in the assay with Sam68 (KHDRBS1), 1.3; in assay [17] it was 0.176; in assay [18] it was 1.14. In addition, in [2], the z-score is -1.49. In assay [11], the composite Z-score was 0.108 (inactive).
